The list is not random: actives were taken first. Their share in the collection is about 7.2%.
Sm TGR block = S. mansoni TGR enzyme inhibition; Potency, µM (titrated, usually from 114 µM), for the others: at the top dose activity change, negative = inhibition, most hits filed as inhibitors; hit rate 3% among 360,000; purified TGR, DTNB reduction, TNB absorbance 405 nm; Q962Y6; also: nearly all actives have a fitted effect of over 60% in size
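TGR 20 nM + NADPH 100 uM (dispensed conc.), cpd preinc 15 min RT; start with NADPH (500 uM addition) then DTNB (15 mM addition). Kinetic TNB absorbance, 405 nm filter. Four-parameter Hill fit across titration.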
MARV entry inh = blocks Marburg virus binding to or entry into cells. hit rate 1.8% among 300,000. Potency, µM (series often up to 37.8 µM), for the others: top-dose activity change, negative = inhibition, most hits filed as inhibitors. Marburg virus pseudotyped entry inhibition, cell reporter. AID 540276; calls by dose curve; tested in HEK293 cells
LASV entry inh = Lassa virus entry inhibition. Lassa virus pseudotype entry inhibition, cell reporter. Potency, µM (top dose mostly 37.9 µM), without a hit: at the top dose activity change, negative = inhibition, hits mostly inhibitors. hit rate 1.2% among 300,000. AID 540256; calls by dose curve; tested in HEK293 cells; also: nearly all actives have a fitted effect of over 50% in size
RE007 growth inh = less growth of the S. pombe RE007 Vpr strain. hit rate 0.21% among 360,000. S. pombe RE007 Vpr strain, BacTiter-Glo ATP luminescence, 24 h. AID 651644. Potency, µM (series often up to 92.2 µM), without a hit: at the highest dose activity change, negative = less growth, actives largely listed as inhibitors; active = well fitted falling curve with a large enough effect; inconclusive = small, poorly fitted or top-dose-only effect; inactive = no such curve, though single readings can be large or run the other way; also: nearly all actives have a fitted effect of over 50% in size
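Fission yeast RE007 carrying one integrated HIV-1 vpr copy, seeded at OD 0.01 in PMG+AL medium with 23 nL pinned compound. Grown 24 h at 30 degrees; viability read by BacTiter-Glo luminescence after 5 min.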
HCV inhibitor = blocks hepatitis C virus; AID 651820; hit rate 3.4% among 340,000; Huh7.5.1 HCVcc-Cre infection, luciferase reporter, 44 h; Potency, µM (titrated, usually from 41.8 µM), without a hit: at the highest dose activity change, negative = inhibition, usual class: inhibitors
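Whole-lifecycle infectious HCVcc-Cre system; cells 1,000/well, compound then virus (~0.5 moi) added 4 h after plating, 44 h culture. Luciferase read 15 sec following 15 min substrate incubation, room temp.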
FMDV inh = blocks foot and mouth disease virus; FMDV antiviral cell-based qHTS; Potency, µM (titrated, usually from 57.9 µM), inactives show at the top dose activity change, negative = inhibition, actives largely listed as inhibitors; hit rate 1.2% among 410,000; AID 1159524; calls by dose curve; tested in HEK293T cells; also: read-out not given here; nearly all actives have a fitted effect of over 45% in size
* = called active by the depositor; ? = inconclusive; . = not tested or not shown; ! = not active in a repeat; [ ] = another dose, or the depositor's remark. Unless noted, calls follow the shape of the dose curve; as a rule, active = well fitted curve in the direction sought with a large enough effect; inconclusive = small, poorly fitted or top-dose-only effect, or another doubt; inactive = no such curve, though single readings can be large; an effect the other way counts as inactive or inconclusive. % is scaled to controls: 0 for no effect and ±100 for the full control effect; potency is read from the fitted curve at half-maximal effect.

SMILES | Sm TGR block | MARV entry inh | LASV entry inh | RE007 growth inh | HCV inhibitor | FMDV inh
Cc1ccc(C)c(N(C)C(=O)c2cc3c(=O)[nH]c4ccc(C)cc4c3s2)c1 | 25% | -1% | . | -1% | 8.9µM* | -30%
CCCCCc1c2c(cc(O)c1C(=O)O)OC(=O)c1c(cc(OC)cc1C(=O)CCCC)O2 | 40µM* | . | . | 1% | 8% | 32µM*!
N#Cc1ccc(CSc2nnc(-c3c[nH]c4ccccc34)n2-c2ccccc2)cc1 | . | 2.5µM* | ? | 0% | ? | ?
Cc1cc(NC(=O)C2CCCCC2)n(-c2nc3ccccc3[nH]2)n1 | 0% | 0%[46.1 µM] | ? | -14% | 4.5µM* | -23%
COc1ccc(CCNC(=O)c2ccc(-c3ccc([N+](=O)[O-])cc3)o2)cc1OC | 40µM* | ? | ? | -7% | -25% | 18µM*
CCOc1ccc(NC(=O)Cn2c(=O)n(CC3CCC(C(=O)NCCc4ccccc4)CC3)c(=O)c3ccccc32)cc1 (stereo unspecified) | -6% | -26%[46.1 µM] | 2%[46.1 µM] | . | . | 6%
CCn1cnc2c(NCCc3cccnc3)nc(C#N)nc21 | 50µM* | . | . | . | . | 2%
Cc1ccc(Nc2ccc3nonc3c2[N+](=O)[O-])cc1 | 8% | 19% | -1% | -10% | -7% | -11%
Cc1ccc(C2=NN(C(=O)CCl)C(c3ccco3)C2)o1 (stereo unspecified) | 7.1µM* | ? | 14% | 1% | 8.9µM* | ?
CCC1Nc2ncnc(N3CCN(c4ccccc4)CC3)c2N(Cc2ccc(OC)cc2)C1=O (stereo unspecified) | -26% | . | . | 10% | 2.8µM* | -17%
O=C(Nc1c(F)cc(F)cc1Br)c1ccco1 | 45µM* | -10% | 12%[14.3 µM] | -1% | 2% | 18%
Cc1c(S(=O)(=O)c2ccccn2)c(N)n(Cc2ccccc2)c1C | 2µM* | 0%[14.2 µM] | -2% | 2% | 7% | 12%
Fc1ccc(-c2cc3nc(-c4ccccc4)cc(N4CCN(CCN5CCOCC5)CC4)n3n2)cc1 | -13% | ? | -13% | -12% | 10µM* | -17%
CCOC1(OCC)C(c2ccc(N)cc2)C(C#N)(C#N)C1(OCC)OCC (stereo unspecified) | 1% | ? | -3% | 0% | 19% | ?
Cc1ccc(OC(C)C(=O)N2CCN(CCc3ccncc3)CC2)cc1C (stereo unspecified) | -34% | 4%[46.1 µM] | -9%[46.1 µM] | . | . | 8%
Cc1ccc(S(=O)(=O)Nc2cccc3cccnc23)cc1 | 6% | ? | ? | 28% | ? | 28µM*
COc1ccc(CN2Cc3ccccc3OC(c3ccccc3OC)C2)c(O)c1 (stereo unspecified) | . | . | . | . | . | -14%
COc1ccc(/C(O)=C2\C(=O)C(=O)N(CCN3CCOCC3)[C@H]2c2ccccn2)cc1 | . | 2%[46.1 µM] | . | . | . | .
O=C1NC2C(=CC(O)C(O)C2O)c2cc3c(cc21)OCO3 (stereo unspecified) | . | ? | 1µM* | -4% | 0.56µM* | ?
COCCNc1ccnc(-c2ccccc2CN(C)C)n1 | . | . | . | . | . | -10%
C=C(C)CN(CC)c1nc(N)c2c(N)nc3c(c2c1C#N)CC(=O)N3C12CC3CC(CC(C3)C1)C2 | -31% | 2.5µM* | ? | -13% | 4µM* | ?
CCOc1cc(CNCc2cccs2)cc(Br)c1OCC | -3% | ? | ? | 3% | ? | ?
COc1cc(-c2nc(-c3ccccc3)c(-c3cccs3)[nH]2)cc(OC)c1O | -16% | 8% | -10% | 17% | 10µM* | ?
O=C(Nc1nc(-c2cc3ccccc3o2)cs1)c1ccc(S(=O)(=O)N2CCCC2)cc1 | -5% | ? | ? | 8% | ? | ?
CC1(Cc2ccc(F)cc2)C(=O)Nc2ccc(-c3cccnc3)cc21 (stereo unspecified) | . | . | . | -18% | . | 0%
SMILES | Sm TGR block | MARV entry inh | LASV entry inh | RE007 growth inh | HCV inhibitor | FMDV inh
CC1CCN(C(=O)CSc2n[nH]c(-c3ccc(F)cc3)n2)CC1 | -2% | . | ? | . | . | -32%
CC(=O)c1c(O)cc(O)c(C(C)=O)c1O | 9% | . | . | 2% | 3.5µM* | ?
COc1ccc(NS(=O)(=O)c2cccc(NC(=O)c3ccc(Cl)nc3)c2)cc1 | 17% | ? | 5µM* | 13% | 2.8µM* | 32µM*
COC(=O)C1=C(C)N(CC2CC2)C(N(C)Cc2ccc(OC)cc2)=NC1c1ccccc1 (stereo unspecified) | . | -14%[14.2 µM] | . | . | . | .
CCOc1ccc(CCNC(=O)c2ccc(CS(=O)(=O)Cc3ccccc3Cl)o2)cc1OCC | -26% | . | ? | . | . | ?
Cc1cc2c(C)cc(=O)[nH]c2cc1NC(=O)CCl | 10µM* | -1% | . | 14% | 11µM* | ?
Oc1ccccc1Oc1ncc(Br)c(N2CCOCC2)n1 | -4% | -16% | 18% | 6% | -23% | -29%
CCCCn1c(SCC(=O)Nc2cccc(OC)c2)nc2ccc(N3CCOCC3)cc2c1=O | -12% | ? | 7% | -1%[3.69 µM] | 8.9µM*! | -13%
COCCCNC(=O)c1ccc(Cn2c(SCc3ccc(F)cc3)nc3cccnc32)cc1 | 1% | . | -6%[46.1 µM] | . | . | 0%
COc1ccc2[nH]c3c(c2c1)CCN1C(=O)C(CC(=O)NCC24CC5CC(CC(C5)C2)C4)C[C@H](C(=O)N2CCOCC2)[C@@]31CCC1CCCC1 (stereo partly specified) | . | 2% | . | -10% | ? | ?
CCOc1cc(S(=O)(=O)Nc2ccc(CC)cc2)ccc1Cl | -3% | -13% | -2% | ? | -1% | 1%
Cc1ccc(-n2c3nc(=O)[nH]c(=O)c-3cc3cc([N+](=O)[O-])ccc32)cc1C | -28% | ? | ? | 1% | 35µM* | 28µM*
Cc1cc(/C=C2\C(=O)NC(=O)N(c3ccccc3F)C2=O)c(C)n1-c1cc(C(=O)O)cc(C(=O)O)c1 | 8.9µM* | . | . | . | -2% | -17%
O=S1(=O)CC=C(CSC(=S)NC2CCS(=O)(=O)C2)C1 (stereo unspecified) | . | 10%[46.1 µM] | -6%[46.1 µM] | -12% | -27% | 11µM*
O=C(c1cnsn1)N1CCOc2ccc(CN3CCOCC3)cc2C1 | . | . | . | . | . | 18%
CC1=C(C(=O)Nc2cccc(C(F)(F)F)c2)C2(CCCCCC2)OC1=O | 1% | . | -1%[46.1 µM] | . | . | -5%
Cc1ccc(-c2noc(C3CCCN(C(=O)c4ccccc4)C3)n2)o1 (stereo unspecified) | 56µM* | 0% | ? | -3% | -18% | 28%
CCN(CC)c1cc(C)c2cc(NC(=O)c3ccccc3OC)ccc2n1 | -6% | ? | ? | -11% | 10µM* | -15%
Cc1cc(-c2cc(F)cc3c2OC(CNC(=O)CCn2cncn2)C3)ccc1F (stereo unspecified) | . | . | . | . | . | -7%

Source: PubChem
